Assay outcomes from PubChem BioAssay.
proKLK7 act = activates the human kallikrein-7 zymogen | P49862 | purified proKLK7, EDANS-DABCYL substrate fluorescence; 100% is mature enzyme control, 0% vehicle | activation, % at 7 µM | hit rate 0.9% among 370,000 | AID 652039;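 active means activation above the mean of all tested compounds plus 3 SD, computed per campaign excluding outliers beyond control limits, cut at about 13% in these data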
Target sequence (P49862 whole entry, looked up): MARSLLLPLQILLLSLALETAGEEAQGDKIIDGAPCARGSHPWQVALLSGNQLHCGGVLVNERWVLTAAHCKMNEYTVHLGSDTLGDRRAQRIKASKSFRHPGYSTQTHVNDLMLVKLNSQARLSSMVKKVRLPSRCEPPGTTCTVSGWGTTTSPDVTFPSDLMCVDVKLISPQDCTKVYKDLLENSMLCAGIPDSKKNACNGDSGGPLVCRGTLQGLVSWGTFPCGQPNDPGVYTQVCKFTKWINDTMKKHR
PLCb3 inh = inhibitors of human phospholipase C beta3 | Q01970 | Purified PLC-beta3, fluorogenic substrate, fluorescence | inhibition, % at 12.2 µM | hit rate 0.18% among 370,000; in the data active means inhibition above about 11%;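 further: 0% = median of compound wells on plate and 100% = full blocker control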
ADAM17 inh = ADAM17 inhibition, QFRET primary screen; inhibition, % at 6.95 µM; P78536; AID 720648; recombinant ADAM17, EDANS/DABCYL FRET peptide cleavage; hit rate 0.83% among 370,000;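 active means inhibition above the mean of compounds lying between control limits plus 3 SD, set per campaign, cut at about 8.5% in these data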;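 further: 0% = DMSO-only wells as the low control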
HGIII-sPLA2 inh = Blocks human group III sPLA2 activity; Q9NZ20; QFRET BODIPY PC-A2 liposome hydrolysis, fluorescence; inhibition, % at 12.2 µM; hit rate 0.56% among 370,000; AID 743126;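 active means inhibition above mean plus 3 SD of compounds lying within the high and low control bounds, cut at about 19% in these data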;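 further: 0% = median of test compound wells and 100% = no enzyme DMSO wells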
ADAM10 inh = inhibitors of human ADAM10; recombinant ADAM10, EDANS/DABCYL FRET peptide cleavage, 3 h; inhibition, % at 7 µM; hit rate 0.62% among 370,000; AID 720582;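 active means inhibition above a per-campaign cutoff equal to the mean of compounds falling between control-based bounds plus 3 SD, cut at about 20% in these data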;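 further: 0% = DMSO wells while the 100% control is not disclosed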
PLC-gamma1 inh = inhibitors of human phospholipase C gamma1. purified PLC-gamma1, fluorogenic substrate, fluorescence. hit rate 0.84% among 370,000. inhibition, % at 12.2 µM; in the data active means inhibition above about 9.5%
ADAM10 confirm = human ADAM10 inhibition, confirmation | hit rate 1% among 2,100 | shares compounds with ADAM10 inh | AID 743208 | ADAM10 QFRET peptide cleavage, EDANS fluorescence | inhibition, % at 6.95 µM;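 active means inhibition above about 20% chosen separately for each screening run, limit read from the data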;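 further: 0% = DMSO wells and 100% = marimastat wells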
ADAM17 ctr = ADAM17 inhibition, counter-screen for ADAM10 exosite hits. shares compounds with ADAM10 inh. ADAM17 QFRET peptide cleavage, EDANS fluorescence. inhibition, % at 6.95 µM. hit rate 0.5% among 2,100. AID 743214;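 active means mean triplicate inhibition above the solvent-only control wells' mean plus 3 SD, cut at about 12% in these data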;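 further: 0% = DMSO wells and 100% = marimastat wells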
ADAM10 counter = ADAM10 inhibition, counter-screen for ADAM17 exosite hits | shares compounds with ADAM17 inh | recombinant ADAM10, EDANS/DABCYL FRET peptide cleavage, 3 h | inhibition, % at 6.95 µM | hit rate 47% among 2,900;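 active means mean inhibition over the triplicate runs exceeds the activity threshold set in the earlier primary screen, cut at about 20% in these data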;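 further: 0% = DMSO wells and 100% = marimastat wells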
ADAM17 confirm = confirmation of inhibitors of human ADAM17. shares compounds with ADAM17 inh. recombinant ADAM17, EDANS/DABCYL QFRET peptide cleavage. inhibition, % at 6.95 µM. hit rate 65% among 2,900. AID 743257;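 active means mean inhibition across replicates above the hit cutoff set in the primary screen, cut at about 8.5% in these data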;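 further: 0% = DMSO wells and 100% = marimastat wells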
* hit, by the source's call; . = not tested or not shown. Compounds with a hit are over-represented: about 3.4% of the library has one in this group of screens.

SMILES	proKLK7 act	PLCb3 inh	ADAM17 inh	HGIII-sPLA2 inh	ADAM10 inh	PLC-gamma1 inh	ADAM10 confirm	ADAM17 ctr	ADAM10 counter	ADAM17 confirm
COC(=O)[C@]12C[C@H](CC(=O)N3CCSCC3)C(=O)N(Cc3ccco3)C1=C[C@H](C(C)(C)C)O[C@@H]2C	-0.4	-0.1	-3.6	-2.8	-5.7	-0.7	.	.	.	.
Clc1ccc(-c2[nH]ncc2N=Nc2ccccc2)cc1	0.3	0.7	10.3*	-27.4	21.6*	3.3	8.6	3.2	14.5	10.4*
CCN(CC)C(=O)[C@H]1C[C@H](CC(=O)NCc2cccc(C(F)(F)F)c2)C(=O)N2CCc3c([nH]c4ccc(Cl)cc34)[C@]12C	0.0	1.6	10.7*	5.1	23.2*	3.8	3.0	1.2	30.8*	13.4*
Cc1ccccc1CN1CCCCC(NC(=O)c2ccccc2C(F)(F)F)C1=O (configuration not stated)	0.2	-0.6	-4.2	1.1	-4.2	0.2	.	.	.	.
COc1ccc(CN2C(=O)[C@H]3Cc4c([nH]c5ccccc45)C(C)(C)N3C2=O)cc1	0.9	-1.9	8.9*	-27.1	22.1*	-2.8	3.7	1.0	30.0*	16.6*
CC(C)(C)NS(=O)(=O)c1ccc(NC(=O)C(Sc2ccccc2)c2ccccc2)cc1 (configuration not stated)	0.4	-5.8	19.1*	-66.5	41.3*	2.0	6.7	3.2	44.3*	21.5*
CCOC(=O)Cc1csc(NC(=O)COc2ccc(C)cc2)n1	-0.1	4.7	2.6	-4.0	5.3	0.9	.	.	.	.
C[C@H]1COc2cccc(N3CCCC3)c2S(=O)(=O)N1C	0.0	-3.5	-4.4	-2.6	-2.3	-1.8	.	.	.	.
O=C(NCc1ccc(OC(F)(F)F)cc1)C1CC2Cn3c(nc4ccccc43)C2N1Cc1ccccc1 (configuration not stated)	-0.6	-0.1	-3.9	1.0	2.9	-1.4	.	.	.	.
COc1cc(O)c(C(CCN2CCN(c3ccccc3)CC2)c2ccc3c(c2)OCO3)c(OC)c1 (configuration not stated)	0.3	10.2	12.4*	-2.8	24.2*	6.0	8.8	3.2	8.8	6.0
O=[N+]([O-])c1ccc(S(=O)(=O)Nc2ccc(-c3csc(-c4ccccc4)n3)cc2)cc1	0.0	4.7	17.3*	-99.1	34.4*	4.9	12.3	4.0	33.6*	16.8*
CC(C)CC(C(=O)OCC(=O)Nc1cccc(Cl)c1)N1C(=O)C2CC=CCC2C1=O (configuration not stated)	-0.4	9.4	17.0*	-21.6	34.6*	8.0	2.8	0.2	26.5*	10.9*
N#Cc1ccc(Cn2ccc3ccc(-c4ccc5ccn(C(=O)C6CC6)c5c4)cc32)cc1	-6.4	-173.6	-10.2	-2.6	-40.1	-130.6	.	.	.	.
O=C(C1CCC(Cn2c(=S)[nH]c3ccccc3c2=O)CC1)N1CCN(c2ccccc2)CC1 (configuration not stated)	0.0	5.0	9.1*	-3.8	24.9*	1.6	10.7	3.0	17.0	6.9
CN(C)S(=O)(=O)c1cccc(NC(=O)COC(=O)c2cn(-c3ccccc3)nc2-c2ccccc2)c1	0.0	5.5	10.7*	-32.8	29.3*	5.6	8.2	2.9	31.2*	19.0*
O=C(Nc1ccccc1)c1cc(C2CCCCN2S(=O)(=O)Cc2cccc(C(F)(F)F)c2)on1 (configuration not stated)	1.3	7.3	17.3*	-4.0	29.5*	7.8	1.9	1.2	25.7*	11.5*
COc1ccccc1C(=O)NC1CCCCN(Cc2cccc(Cl)c2)C1=O (configuration not stated)	0.5	-2.2	-0.1	-8.6	1.1	-2.4	.	.	.	.
COc1ccc(-c2cc(-c3nnc4sc(Cc5cccs5)nn34)[nH]n2)cc1	0.5	-1.3	-2.0	-33.3	-1.3	1.4	.	.	.	.
O=C(CSc1nnc(Cc2cccs2)n1-c1ccc(Cl)cc1)Nc1ccc(OCc2ccccc2)cc1	0.3	0.7	13.9*	-20.6	26.4*	-0.3	12.7	3.4	23.4*	15.7*
CCOC(=O)[C@H]1[C@H]2COc3ccc(Br)cc3[C@@H]2N2C(=O)c3cc(Br)ccc3NC(=O)[C@@]12C	-0.3	-0.7	11.2*	-5.0	20.3*	-2.5	1.9	-0.6	16.6	10.6*
CC(C)[C@H](NS(=O)(=O)c1ccccc1)C(=O)OCC(=O)Nc1ccccc1Sc1ccccc1	-0.1	3.0	9.6*	-27.5	19.8*	2.6	5.1	2.2	18.0	9.1*
CCOC(=O)C1=C[C@@H](C(C)(C)C)N(S(=O)(=O)c2ccc([N+](=O)[O-])cc2)[C@H]1c1ccccc1Cl	-1.0	0.9	-3.0	-5.7	-3.9	2.2	.	.	.	.
CN=C1NC(=O)/C(=C\c2cc(C)n(-c3ccccc3F)c2C)S1	.	-30.2	0.0	1.1	-7.8	-19.1	.	.	.	.
CCCCOC(=O)c1ccc(NC(=O)c2c(Cl)ccc(Cl)c2OC)cc1	0.5	0.7	9.3*	-11.7	22.2*	4.4	8.0	2.8	22.0*	13.6*
CCCCCCCCN1C(=O)[C@H](CC(=O)NCc2ccc(OC)c(OC)c2)C[C@@]2(C(=O)OC)CC(C)(C)CC=C12	0.3	0.5	8.7*	-24.5	23.8*	5.0	7.1	3.0	32.1*	15.1*
CCOC(=O)c1c(C)[nH]c(C(=O)C(C)OC(=O)c2cccc(OCc3c(C)noc3C)c2)c1C (configuration not stated)	-0.4	3.0	13.4*	-40.1	29.9*	3.4	6.3	2.4	47.4*	22.5*
Cc1cc(C)n(CCNC(=O)[C@@H](Cc2ccccc2)NC(=O)[C@H]2O[C@@H](n3ccc(=O)[nH]c3=O)[C@H](O)[C@@H]2O)n1	0.0	-1.5	-1.8	16.6	-14.4	1.8	.	.	.	.
CC(C)c1ccc(NC(=O)c2cc(S(=O)(=O)NCC3COc4ccccc4O3)ccc2F)cc1 (configuration not stated)	0.1	0.5	10.0*	-28.1	20.7*	-3.2	9.9	3.9	38.0*	25.6*
CCOC(=O)c1ccc(NC(=O)CN(Cc2ccc(Cl)cc2)S(C)(=O)=O)cc1	-0.5	1.2	11.3*	-46.6	26.1*	2.1	1.1	0.3	25.1*	15.2*
COc1ccccc1C(=O)n1ccc2ccc(-c3ccc4ccn(Cc5ccc(C#N)cc5)c4c3)cc21	-0.2	-169.5	-19.4	-0.3	-111.4	-113.5	.	.	.	.
